KDM5B inh = KDM5B demethylase inhibition. Q9UGL1. KDM5B demethylase, FDH-coupled NADH fluorescence (FDH is formaldehyde dehydrogenase). Potency, µM (highest dose often 57.7 µM), usual class: inhibitors. hit rate 2.6% among 220,000. AID 1347165; active = well fitted inhibition curve with a large enough effect; also: nearly all actives have a fitted effect of over 70% in size
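Inhibition is measured as reduced NADH fluorescence generation from FDH coupling to formaldehyde release. Truncated KDM5BΔAP at 200 nM final acts on H3K4me3 peptide (12.5 µM in substrate mix) in pH 7.5 HEPES buffer with Tween-20, 30 min, room temperature.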
Each line names hits and unclear results; the compound was inactive in the other large screens. This excerpt belongs to a sample that is enriched for hits.

O=C(CCc1ccccc1)NCC(=O)N1CCCCCCNC(=O)CC1c1ccccc1 (centres undefined)	none
Cc1nc2ccn(Cc3cccnc3)c(=O)c2cc1C(=O)N1CCN(c2ccccc2)CC1	none
NS(=O)(=O)c1cccc(NC(=O)c2cn(Cc3ccccc3)nc2-c2ccccc2)c1	none
COc1ccc(OC)c2sc(N3CCN(C(=O)C4CCCCC4)CC3)nc12	none
CN1C(=O)c2cccn2CC1CNC(=O)Nc1ccccc1 (centres undefined)	none
O=C(NCC1CCN(c2cc(-c3ccc(F)cc3)[nH]n2)CC1)c1ccc[nH]c1=O	none
COc1cc(NC(=O)c2cc3c(N4CCSCC4)nc(C)cn3n2)cc(OC)c1OC	KDM5B inh 22µM
CCCCN(C)S(=O)(=O)NC1CCN(c2ncccn2)CC1	none
COc1ccc(OCCNC(=O)c2cn(C)c3ccccc23)cc1	none
CCc1cccc(C)c1NC(=O)CSc1nc2ccncc2[nH]1	none
COC(=O)Cn1c(Nc2ccccc2)nc2c1c(=O)n(C)c(=O)n2C	none
FC(F)(F)c1cccc(Nc2nc3nonc3nc2Nc2ccc(Cl)cc2)c1	none
Fc1ccc2nc([C@H]3CCN(Cc4cccs4)C3)[nH]c2c1	none
CCCC(=O)N1N=C(c2cccc(NS(C)(=O)=O)c2)CC1c1cccc(F)c1 (centres undefined)	none
Cn1c(SCC(=O)c2ccc3c(c2)OCCCO3)nnc1-c1ccc(F)cc1	none
CC(C)CNCc1ccc(-c2ccccc2)o1	none
O=C(NC1CCN(c2cc(-c3ccccc3)[nH]n2)C1)c1ccccc1Cl (centres undefined)	none
Cc1ccc(C)c(/C=C/c2onc(C)c2S(=O)(=O)N2CCCC(C(=O)NC3CCCC3)C2)c1 (centres undefined)	none
Cc1cccc(C(=O)Nc2ccc(CC(=O)N(C)C)cc2)c1	none
O=C(Nc1ccc(F)c(Cl)c1)c1cc2n(n1)CC(c1ccc(Cl)cc1)OC2 (centres undefined)	KDM5B inh 25µM
O=C(NCc1nnc2ccc(-c3ccccc3)nn12)c1ccc(F)c(F)c1	KDM5B inh 28µM
COc1ccc(NC(=O)c2ccc3c(c2)OCCN(C2CCC2)C3)cn1	none
COc1ccc(C(C)=O)cc1CC(=O)NCc1nnc2ccccn12	none
Cc1nnc2ccc(-c3cccc(NC(=O)c4ccco4)c3)nn12	none
Cc1ccc(OCn2ccc(C(=O)NCc3c(C)nn(C)c3C)n2)c(C)c1	none
C[C@H](NC(=O)C(=O)Nc1cccc2[nH]ccc12)c1ccccc1	none
O=C(c1ccccn1)N1CCC2(CC(c3cccc(C(F)(F)F)c3)=NO2)C1 (centres undefined)	none
O=C(O)COc1ccc(/C=N/O)cc1	none
Cc1ccc(Cn2c(CN3CCC(C(=O)NCc4cccnc4)CC3)cc3ccccc32)cc1	none
Cc1cn2nc(C(=O)Nc3ccc4c(c3)OCCO4)cc2c(N2CCCC2)n1	KDM5B inh 25µM
CC(C)(CC(=O)O)CC(=O)N1Cc2[nH]cnc2C[C@H]1C(=O)N1CCCC1	none
Cc1ccc2c(C(=O)N3CCN(C4CCCCC4)CC3)cc(NC(=O)C(C)C)cc2n1	KDM5B inh 11.2µM
CCOC(=O)c1cnc(Nc2ccccc2OC)c2ccccc12	none
O=C(O)CCSc1sc(=S)sc1SCCC(=O)O	none
O=c1cc(-c2cccnc2)oc2c(-c3ccccc3F)nccc12	KDM5B inh 35.5µM
O=C(CCc1ccccc1)N1CCC2(CC1)N=C(c1ccc(Cl)cc1)NO2	none
O=C(NCc1ccc(N2CCCC2)nc1)c1ccc(F)cc1	none
CCCc1c(C(=O)OCC)[nH]c2c1C(=O)CC(c1ccc(CC)cc1)C2 (centres undefined)	none
C=CCNC(=O)c1cccn2nccc12	KDM5B inh 32µM
COc1ccc(N(Cc2cc3ccccc3[nH]c2=O)C(=O)c2cccc(Cl)c2)cc1	none
CCCOc1nccnc1NC1CCN(C(=O)c2cccnc2)CC1	KDM5B inh 28µM
COc1ccccc1C(=O)N1CC(Oc2cccc(-c3nc(-c4ccccc4)no3)c2)C1	KDM5B inh 22µM
COc1ccc(CN2CC[C@H](c3nc4ccc(OC)cc4[nH]3)C2)cc1	none
O=C(NCc1ccc(N2CCCC2)nc1)c1ccc(O)c(Cl)c1	none
N#Cc1c(NC(=O)CSc2nc3ccc(Cl)cc3[nH]2)sc2c1CCC2	none
Cc1nc(Cc2nn3c(-c4ccc(F)c(Br)c4)nnc3s2)cs1	none
CN(C)c1cc(=O)c2ccnc(-c3cccc(C(F)(F)F)c3)c2o1	none
CCCCCCNc1nc2c(c(=O)[nH]c(=O)n2C)n1CCCc1ccccc1	none
Cc1nnc2ccc(N3CCC(C)CC3)nn12	none
O=C(CNC(=O)c1ccccc1)NCc1nnc2ccc(-c3ccccc3)nn12	KDM5B inh 31.6µM
O=C(NC1CCCN(c2ccc(C(F)(F)F)cn2)C1)c1ccnc(Cl)c1 (centres undefined)	none
O=C(O)c1cc(-c2cccc(CO)c2)cc(S(=O)(=O)N2CCOCC2)c1	none
CCc1ccc(-c2csc(NC3OC(=O)c4c3ccc(OC)c4OC)n2)cc1 (centres undefined)	none
COCCN1C(=O)CS(=O)C12CCN(C(=O)C1(c3ccc(OC)cc3)CC1)CC2 (centres undefined)	none
CC(NS(=O)(=O)Cc1ccc(F)cc1)c1cccnc1 (centres undefined)	none
Cc1cc(Cl)c2c([N+](=O)[O-])c(O)ccc2n1	none

Bioassay records from PubChem.
